# ± gives the standard deviation.
# How the values were obtained:
# [1] = tested on: MILI (PIWIL2) piRISC loaded with piRNA #1 (26 nt); assay: pre-steady-state target cleavage rate (min^-1); guide: piRNA #1 5'p-UGAGGUAGUAGGUUGUAUAGUAUCCA; higher = faster piRNA-guided slicing of the target; details: auxiliary factor: 500 nM mouse GTSF1
# Method in brief: (§1)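 Cleave-'n-Seq reactions paired 0.1 nM transcribed, DNA-blocked target RNA library with 1 nM active affinity-purified piRISC holding one synthetic guide, plus or minus 500 nM GTSF1 partner protein, in HEPES–potassium acetate buffer at 33 °C for 0–8 or 0–960 min. After sequencing of uncleaved targets and normalisation to depth and weakly complementary targets, the pre-steady-state cleavage rate was taken from a burst-and-steady-state fit. Three trials were pooled, and k3 was capped at 0.0001 min^-1.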
# [2] = tested on: EfPiwi piRISC loaded with piRNA #1 (26 nt); assay: pre-steady-state target cleavage rate (min^-1); auxiliary factor: 500 nM Ephydatia muelleri Gtsf1; guide: piRNA #1 5'p-UGAGGUAGUAGGUUGUAUAGUAUCCA; higher = faster piRNA-guided slicing of the target
# Method in brief: as §1
# [3] = tested on: EfPiwi piRISC loaded with L1MC piRNA (26 nt); assay: pre-steady-state target cleavage rate (min^-1); auxiliary factor: none (no Gtsf1); guide: L1MC piRNA 5'p-UAACUAAAUACUAUGCAAGCUGUAGG; higher = faster piRNA-guided slicing of the target
# Method in brief: as §1
# [4] = tested on: MILI (PIWIL2) piRISC loaded with L1MC piRNA (26 nt); assay: pre-steady-state target cleavage rate (min^-1); guide: L1MC piRNA 5'p-UAACUAAAUACUAUGCAAGCUGUAGG; MIWI and MILI are mouse PIWI proteins and EfPiwi is from a freshwater sponge; tags in brackets are library labels; higher = faster piRNA-guided slicing of the target
# Method in brief: as §1
# [5] = auxiliary factor: none (no GTSF1)
sequence,measurement,setting,value
GGAGUGGAUACUAUAGAACCUUCUACCUCA,pre-steady-state target cleavage rate,[1],0.00415 ± 0.0015
same,pre-steady-state target cleavage rate,[2],0.00334 ± 0.0018
GGAGAGGAUACUAAACAACCUAGUACCUCA,pre-steady-state target cleavage rate,[1],0.00823 ± 0.004
same,pre-steady-state target cleavage rate,[2],0.00257 ± 0.002
GGAGAGGAUACUAUACAACCUACUACUUCA,pre-steady-state target cleavage rate,[1],0.153 ± 0.015
same,pre-steady-state target cleavage rate,[2],0.121 ± 0.05
GGAGUGGUUACUAUACAACCUACUAGCUCA,pre-steady-state target cleavage rate,[1],0.0259 ± 0.0059
same,pre-steady-state target cleavage rate,[2],0.00221 ± 0.001
GGAGACGUAUCUAUACAACCUACUACCUCA,pre-steady-state target cleavage rate,[1],0.156 ± 0.015
same,pre-steady-state target cleavage rate,[2],0.00913 ± 0.0041
GGAGACCUAUCUAUACAAGCUACUACCUGA,pre-steady-state target cleavage rate,[1],0.125 ± 0.019
same,pre-steady-state target cleavage rate,[2],0.00244 ± 0.0023
GGAGACCAUAUUAUACAACCUACUACCUCA,pre-steady-state target cleavage rate,[1],0.188 ± 0.015
same,pre-steady-state target cleavage rate,[2],0.116 ± 0.036
GGAGUGGAUUCUAUACAAGCUACUACCUCA,pre-steady-state target cleavage rate,[1],0.228 ± 0.013
same,pre-steady-state target cleavage rate,[2],0.00371 ± 0.0019
GGAGAGGAUUCUAUACAACCUACUACCUCA,pre-steady-state target cleavage rate,[1],0.179 ± 0.011
same,pre-steady-state target cleavage rate,[2],0.0066 ± 0.0039
GGAGACGAUACUAUUCAACCUACUACCACA,pre-steady-state target cleavage rate,[1],0.161 ± 0.014
same,pre-steady-state target cleavage rate,[2],0.00322 ± 0.0017
GGAGUGGAUACUAUACAACCGACUACCUCA,pre-steady-state target cleavage rate,[1],0.00279 ± 0.0026
same,pre-steady-state target cleavage rate,[2],0.00469 ± 0.0016
GGAGACCUUACUAUACAACGUACUACCUGA,pre-steady-state target cleavage rate,[1],0.0102 ± 0.0027
same,pre-steady-state target cleavage rate,[2],0.00475 ± 0.0042
GGAGAGGAUACUAUACAACCUACUACCUAA,pre-steady-state target cleavage rate,[1],0.125 ± 0.011
same,pre-steady-state target cleavage rate,[2],0.0131 ± 0.0058
GGAGAGGAUACUAUCAACCUACUACCUCA,pre-steady-state target cleavage rate,[1],0.154 ± 0.01
same,pre-steady-state target cleavage rate,[2],0.0088 ± 0.0053
GGAGACCUUACUAUACAAGCUACUACCACA,pre-steady-state target cleavage rate,[1],0.266 ± 0.023
same,pre-steady-state target cleavage rate,[2],0.00275 ± 0.0027
UCCUGGAUGUCGAACGAUAGUAUUUGAGUUA,pre-steady-state target cleavage rate,[3],< 0.0001
UCCUGGAUCAGCAACCAUAGUAUUUUCAAA,pre-steady-state target cleavage rate,[4]; [5],< 0.0001
same,pre-steady-state target cleavage rate,[3],< 0.0001
UCCUGGAUGUCGAUGCAUAGUCAUUUAGUUA,pre-steady-state target cleavage rate,[4]; auxiliary factor: 500 nM mouse GTSF1,0.00452 ± 0.004
same,pre-steady-state target cleavage rate,[3],< 0.0001
UCCUGGAUGUCGAACGUUACUAUUAAGUUA,pre-steady-state target cleavage rate,[4]; [5],< 0.0001
same,pre-steady-state target cleavage rate,[3],< 0.0001
UCCUGGAUGUCGAUGGAUAGAAUUUAGUUA,pre-steady-state target cleavage rate,[3],< 0.0001

# From the supplement of paper PMC10338343
